Measured values: the supplement of paper PMC6555819

Experiments:
Assay in all cases: PBM binding z-score (relative to random genomic background probes); higher = stronger binding; sequences stand for … in GC…GCGATTGACAGCGTAGAATGAAGG
[1] = tested on: PPARg:RXRa DBDmut IVT, anti-RXR (DBD mutation: RXRa K156A/R161A, NR concentration 270 nM, RXRa partner concentration 90 nM)
Method in brief: (§1)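 Ligand-free nuclear receptor dimers were bound for 1 h to custom Agilent 4×180K protein-binding microarrays. Detection used antibodies against each partner (one per run). Binding z-scores rest on regression-normalized fluorescence, with random background probes as the reference.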

[2] = tested on: PPARg:RXRa IVT, anti-PPARg (NR concentration 270 nM, RXRa partner concentration 90 nM)
Method in brief: as §1

[3] = tested on: PPARg DBDmut:RXRa IVT, anti-PPARg (DBD mutation: PPARg1 K132A/R137A, NR concentration 270 nM, RXRa partner concentration 90 nM)
Method in brief: as §1

[4] = tested on: PPARg DBDmut IVT, anti-PPARg (DBD mutation: PPARg1 K132A/R137A, NR concentration 270 nM)
Method in brief: as §1

[5] = tested on: PPARg homodimer (NR concentration 180 nM)
Method in brief: as §1

[6] = tested on: PXR:RXRa (NR concentration 270 nM, RXRa partner concentration 90 nM)
Method in brief: as §1

[7] = tested on: PXR homodimer (NR concentration 270 nM)
Method in brief: as §1

[8] = tested on: RARa:RXR (NR concentration 270 nM, RXRa partner concentration 90 nM)
Method in brief: as §1

[9] = tested on: RARa homodimer (NR concentration 270 nM)
Method in brief: as §1

[10] = tested on: RARb:RXRa (NR concentration 270 nM, RXRa partner concentration 90 nM)
Method in brief: as §1

[11] = tested on: RARb homodimer (NR concentration 270 nM)
Method in brief: as §1

[12] = tested on: RARg:RXRa (NR concentration 270 nM, RXRa partner concentration 90 nM)
Method in brief: as §1

[13] = tested on: RARg homodimer (NR concentration 270 nM)
Method in brief: as §1

[14] = tested on: RXRa DBDmut IVT, anti-RXR (DBD mutation: RXRa K156A/R161A, NR concentration 90 nM)
Method in brief: as §1

[15] = tested on: RXRa homodimer (NR concentration 180 nM)
Method in brief: as §1

[16] = tested on: THRa:RXRa (NR concentration 90 nM, RXRa partner concentration 90 nM)
Method in brief: as §1

[17] = tested on: THRa homodimer (NR concentration 90 nM)
Method in brief: as §1

[18] = tested on: VDR homodimer (NR concentration 270 nM)
Method in brief: as §1

Sequence | PBM binding z-score [1] | PBM binding z-score [2] | PBM binding z-score [3] | PBM binding z-score [4] | PBM binding z-score [5] | PBM binding z-score [6] | PBM binding z-score [7] | PBM binding z-score [8] | PBM binding z-score [9] | PBM binding z-score [10] | PBM binding z-score [11] | PBM binding z-score [12] | PBM binding z-score [13] | PBM binding z-score [14] | PBM binding z-score [15] | PBM binding z-score [16] | PBM binding z-score [17] | PBM binding z-score [18]
CGTCCAAGATCAAGGTCAGTGAAAGAGACTCGAA | 1.25 | 1.67 | -0.223 | -0.447 | 1.25 | 1.82 | 0.628 | 2.07 | 0.651 | 3.28 | 2.88 | 2.83 | 3.03 | 1.15 | 2.01 | 2.86 | 1.63 | 0.979
TCATATAGGTAATACAGTTGAAAGTCGGCATCTA | 4.07 | 2.33 | 1.55 | 1.26 | 1.26 | 1.11 | 0.75 | 1.51 | 2.05 | 0.685 | 0.353 | 0.792 | 0.493 | 1.96 | 1.26 | 0.327 | 0.576 | 0.467
AGAATGAGGTTAAGATCAGGGATACAGAATACAT | 3.07 | 2.89 | 0.847 | 0.843 | 0.828 | 1.23 | 0.547 | 2.08 | 0.49 | 1.92 | 1.26 | 2.17 | 1.83 | 1.17 | 2.45 | 2.78 | 1.25 | 0.506
GCAGATAGGTGAAACGCAGGTAACTCAGGGTGGC | 3.27 | 1.58 | 0.0261 | -0.672 | -0.419 | -0.335 | -0.798 | 0.347 | -0.582 | 0.748 | 0.000492 | 0.873 | 0.288 | -0.635 | 0.592 | 1.32 | -0.559 | -0.593
GGAACGAGGCCAAGTTGATAGCAGAGTTTGATGG | 1.98 | 0.981 | -1.22 | -0.68 | -0.613 | -0.452 | 0.241 | -0.778 | -0.416 | 1.36 | 0.533 | 0.334 | 1.03 | 1.18 | -0.0996 | 0.407 | -0.535 | 0.778
CCTACTGGGCCATGGTCATTGATCAGTCAAAGCA | 3.04 | 3.48 | -0.574 | -0.734 | 0.222 | -0.316 | -0.489 | -0.363 | -1.03 | 0.532 | 0.781 | 0.494 | 0.374 | -1.27 | -0.0481 | 0.0106 | -0.543 | -0.137
TCTTGTAGATCAGCAGGAGGTTAAGAAAGATCGA | 1.2 | 0.727 | 0.985 | 0.0884 | -0.244 | 0.907 | -0.404 | 0.574 | -0.978 | 0.468 | 0.33 | 0.611 | 0.176 | 0.327 | 0.81 | 0.885 | -0.878 | -0.496
TCTTGTAGATCAATAAAGGTTAAGAAAGTGCGCT | 2.1 | 1.29 | 0.661 | 1.24 | 1.33 | 3.04 | 0.584 | 2.3 | 1.6 | 1.53 | 1.87 | 1.1 | 0.821 | 1.1 | 1.72 | 2.05 | -0.219 | 0.571
TCTTGTAGATAAAGCAGGTTAAGAAAGCCTGAGT | 1.9 | 0.689 | -0.607 | 0.523 | 0.35 | 0.561 | 0.376 | 0.708 | 0.783 | 0.2 | 0.29 | 0.138 | 0.0703 | 0.785 | 0.499 | 0.47 | -0.334 | 0.374
TAGCCTAGGTCATTCAGGGGCGAGTATAGAAAGC | 1.58 | 3.05 | 0.363 | 0.38 | 1.3 | 4.17 | -0.00215 | 3.55 | 0.172 | 3.89 | 2.77 | 4.27 | 3.93 | 2.29 | 2.79 | 4.54 | 0.866 | 1.68
TCTTGTAGATCAAAGGTGAAGAAAGCCGAAGCCT | 2.96 | 3.53 | -0.0532 | 0.112 | 0.161 | 0.885 | -0.554 | 1.86 | -0.538 | 1.49 | 0.902 | 0.905 | 0.395 | 0.392 | 1.75 | 0.776 | -0.461 | -0.594
TGAATAAGGTTATAAGATCAGGGAACGTTGCAAA | 0.667 | 1.08 | 1.27 | 0.778 | 0.811 | 0.858 | -0.117 | 1.6 | 0.729 | 1.67 | 0.682 | 1.59 | 1.14 | 0.444 | 1.89 | 1.79 | 0.426 | 0.135
AGTCAAAGTTCAGGACGAGGTAACGTATAGCACG | -0.0709 | 2.03 | 0.949 | 0.866 | 2.09 | 3.08 | 1.29 | 2.97 | 0.98 | 4.34 | 3.26 | 4.94 | 4.94 | 3.22 | 3.15 | 3.88 | 1.73 | 2.37
GCTGCCAGGTCAGGTTGGTCAGCTAACGGGTACG | 0.771 | 1.4 | -0.447 | -1.57 | 0.22 | 0.724 | -0.291 | 1.25 | -0.438 | 3.23 | 2.65 | 2.55 | 3.29 | 0.47 | 1.5 | 2.51 | 1.16 | 0.33
GGAACGAGGGCATTCGAGTTGATAGCCTGGCGAT | 3.64 | 2.1 | -0.256 | -0.793 | -0.188 | 4.04 | 1.57 | 1.58 | -0.598 | 1.82 | 0.74 | 0.929 | 1.41 | 3.31 | 0.739 | 3.25 | -0.752 | 3.28
ACTATTAGTTCACTTAGGGCAACCGATACGACGC | 0.466 | 0.672 | 1.13 | 1.63 | 0.741 | 1.86 | 5.76 | 0.774 | 0.399 | 2.35 | 1.93 | 2.02 | 2.25 | 2.72 | 1.04 | 3.1 | 0.596 | 2.32
